High-throughput results deposited in PubChem BioAssay by National Center for Advancing Translational Sciences (NCATS).
Sampled rows, rich in hits. Any-hit rate of the full collection: about 19%.
IL-1B inflam inh = blocks inflammasome-driven IL-1 beta release; AID 743279; 360,000 tested, 4.7% active; activity change, % at 57.5 µM; THP-1 LPS/ATP IL-1B secretion, AlphaLISA, 16 h; stronger effect = lower value; in the data active means activity change below about -50%; inconclusive means mostly about -30% to -49%
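Secreted IL-1B measured by AlphaLISA bead assay after 16 h compound exposure of THP-1 cells; compounds (final up to 57.5 uM) added 1 h before LPS (250 ng/mL) and ATP (1.25 mM) stimulation; lower signal means less secretion.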
HT1080NT lethal = kills 2HG-producing HT-1080-NT fibrosarcoma cells | 360,000 tested, 1.6% active | Potency, µM (top dose mostly 46.1 µM), for the others: at the top dose activity, negative = less viability, actives largely listed as cytotoxic | HT-1080-NT fibrosarcoma viability, CellTiter-Glo ATP luminescence, 48 h;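 further: NT is the 2HG producing partner of a matched IDH1 knockdown line; potency means the concentration at half of the fitted maximal effect; 0% = DMSO-treated cells and -100% = media-only wells without cells; nearly all actives have a fitted effect of over 55% in size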
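Viability by CellTiter-Glo luminescence after 48 h compound exposure at 37C of HT-1080-NT cells (750/well, RPMI, 5% FBS). % activity scaled between DMSO wells and medium-only wells, then curve-fitted and categorized by curve class.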
HT1080 IDH1KD tx = toxicity to HT-1080 IDH1 knockdown cells (counter line); Potency, µM (top dose mostly 46.1 µM), inactives show top-dose activity, negative = toxicity, actives largely listed as cytotoxic; HT-1080 IDH1 knockdown viability, ATP luminescence, 48 h; 360,000 tested, 2% active;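 further: potency means the concentration at half of the fitted maximal effect; 0% = DMSO wells and -100% = cell-free medium wells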
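IDH1KD HT-1080 cells, 750/well, RPMI + 5% FBS; compound pinned after 2 h settling; 48 h, 37 °C; CellTiter-Glo luminescence; % activity normalised to DMSO and no-cell wells; curves fitted, classed by r2 and efficacy.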
TDP1 cell noCPT = qHTS for Inhibitors of human tyrosyl-DNA phosphodiesterase 1 (TDP1): qHTS in cells in absence of CPT | 420,000 tested, 15% active | DT40 Tdp1-/- hTDP1 cells, no CPT, ATP luminescence, 48 h | Potency, µM (doses to about 46.2 µM), for inactives: at the top dose activity change, negative = growth inhibition, hits mostly inhibitors; further: potency means the concentration at half of the fitted maximal effect; nearly all actives have a fitted effect of over 55% in size
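Luminescent ATP content (CellTiter-Glo) served as the growth readout. Knockout chicken DT40 cells expressing human TDP1 were exposed to compounds without camptothecin for a minimum 48 hr at 37 °C.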
TDP1 cell CPT = DT40-hTDP1 cell growth loss with CPT | chicken DT40 Tdp1-/-;hTDP1 cells + 20 nM CPT, ATP luminescence, 48 h | Potency, µM (titrated, usually from 46.2 µM), for the others: at the highest dose activity change, negative = growth inhibition, actives largely listed as inhibitors | 420,000 tested, 12% active | AID 686979; further: potency means the concentration at half of the fitted maximal effect; nearly all actives have a fitted effect of over 55% in size
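Cell growth measured by CellTiter-Glo luminescence after a minimum 48 h, 37 C compound exposure with 20 nM CPT in Tdp1-knockout DT40 cells stably expressing hTDP1, seeded 400/well; qHTS titration format.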
* marks the source's active call; other numbers are inactive results; ? = inconclusive; . = not tested or not shown. Unless noted, the call rests on the fitted dose curve; in most records, active means well fitted curve in the direction sought with a large enough effect; inconclusive means small, poorly fitted or top-dose-only effect, or another doubt; inactive means no such curve, though single readings can be large; an effect the other way counts as inactive or inconclusive. Unless noted, on the % scale 0 is the no-effect control and ±100 the full control effect.

SMILES | IL-1B inflam inh | HT1080NT lethal | HT1080 IDH1KD tx | TDP1 cell noCPT | TDP1 cell CPT
O=c1c2c(C(F)(F)F)cc(C(F)(F)F)nc2[nH]n1-c1ccccc1 | -75* | ? | ? | ? | 14µM*
CCOc1ccc(N(C)S(=O)(=O)c2cc(-c3cc(C)no3)ccc2CC)cc1 | 0 | -22% | -20% | 18µM* | ?
COc1cccc(C(NC(C)=O)c2nc(-c3ccoc3)cs2)c1 (stereo not drawn) | -1 | 19% | 0% | -3% | 1%
O=C(NNC(=O)C1CCN(C(=O)Nc2ccccc2)CC1)c1ccc([N+](=O)[O-])cc1 | 11 | 0% | 1% | -10% | -5%
CC(C)(O)[C@H]1Cc2cc3ccc(=O)oc3cc2O1 | -27 | 8% | 18% | 10% | 4%
N#Cc1ccc(CN2CCN(C(=O)c3ccc(S(=O)(=O)NCc4ccco4)cc3)CC2)cc1 | 22 | 0% | -19% | 2.6µM* | 10µM*
CCCCN1CC(c2nc3ccccc3n2CCCCOc2cc(C)ccc2C)CC1=O (stereo not drawn) | . | . | . | 8.2µM* | 16µM*
O=C(c1cnn2c1NC(=C1CC1)C=C2C(F)F)N1CCc2ccccc21 | . | . | . | 11µM* | 11µM*
COc1cccc(N2CCN(C(=S)NCc3ccco3)CC2)c1 | 10 | -5% | 0% | -18% | 1%
COc1ccc(-c2c3c(nc4sc(C(=O)Nc5ccc(Cl)cc5)c(N)c24)CC(C)(C)CC3=O)cc1 | . | . | . | 8.2µM* | 16µM*
COc1ccc(OC)c(NC(=O)c2c(NCc3ccc(N(C)C)cc3)sc3c2CCCC3)c1 | . | . | . | ? | 21µM*
CCn1cc(S(=O)(=O)c2ccc(C)cc2)c(=O)c2cc(F)c(N3CCN(C)CC3)cc21 | 4 | -1% | -1% | -12% | -9%
O=C(NNC(=O)c1ccco1)c1ccccc1 | 4 | 8% | 16% | -12% | -14%
CCc1ccc(NC(=O)c2nn(-c3ccc(OC)cc3)c(=O)c3c2c2ccccc2n3C)cc1 | . | . | . | 3% | 4%
COc1ccc(CC(=O)Nc2cccc(-c3ccc4nnc(C)n4n3)c2)cc1OC | ? | -20% | -17% | 9.2µM* | -25%
CN(C)CCCN(C(=O)c1cc(-c2cccs2)nc2ccccc12)c1nc2c(F)cccc2s1 | -74* | ? | ? | -11% | ?
CC(NC(=O)CN(C)CC(=O)Nc1ccc(Cl)cc1)c1ccc(F)cc1 (stereo not drawn) | ? | -4% | -17% | 18µM* | ?
Cc1ccc(CNS(=O)(=O)c2ccc(N3CCCCS3(=O)=O)cc2)cc1 | . | . | . | 16µM* | 12µM*
O=C(O)c1ccc(-c2ccc(/C=N/Nc3ccc([N+](=O)[O-])cc3)o2)cc1 | 5 | -28% | -27% | -26% | ?
CCn1cc(S(=O)(=O)c2ccc(Cl)cc2)c(=O)c2cc(F)c(N3CCOCC3)cc21 | . | . | . | 16µM* | 26µM*
Cc1c(Cl)cccc1-n1ncc(C(=O)N2CCc3ccccc3C2)c1C1CCN(C(=O)OC(C)(C)C)CC1 | . | . | . | 21µM* | ?
Cc1ccc(NS(=O)(=O)c2ccc(-c3cc(C)no3)cc2)c(Br)c1 | . | . | . | 8.2µM* | 12µM*
Cc1cc(C(F)F)n2ncc(C(=O)NCCc3ccccc3Cl)c2n1 | ? | -4% | -5% | -25% | ?
COc1ccc(-c2csc(NC(=O)CN3C(=O)CCC3=O)n2)c(OC)c1 | -27 | ? | 17% | -3% | 6%
CC(C)N(C(=O)Cn1c(=O)oc2ccccc21)c1ccccc1 | 16 | 1% | -1% | -25% | -2%
SMILES | IL-1B inflam inh | HT1080NT lethal | HT1080 IDH1KD tx | TDP1 cell noCPT | TDP1 cell CPT
CN(CC(=O)Nc1ccc(Cl)cc1)C1CCCCC1 | 5 | -4% | -7% | ? | -12%
CN(Cc1ccccc1)C(=O)c1ccc2c(c1)N(Cc1ccc(Cl)cc1)C(=O)c1ccccc1S2=O (stereo not drawn) | . | . | . | 16µM* | 16µM*
Cc1ccc(C)c(N2CCN(Cc3nnnn3C3CCCCC3)CC2)c1 | -12 | -3% | -3% | ? | ?
CC1Cc2nc(SCC(=O)NC3CCCCC3)n(C)c(=O)c2S1 (stereo not drawn) | 25 | 1% | 10% | -22% | -30%
CC(OC(=O)CNS(=O)(=O)c1ccc(C#N)cc1)C(=O)Nc1cccc(C#N)c1 (stereo not drawn) | 9 | 6% | 5% | -3% | -13%
CC1=C(C(=O)Nc2ccc(C(=O)N3CCN(c4cccc(Cl)c4)CC3)cc2)SCCO1 | ? | -1% | -1% | -22% | ?
OCCN1CCN(CCCN2c3ccccc3C=Cc3ccccc32)CC1 | . | . | . | 6µM* | 8.4µM*
O=C(CC1CCCC1)N1CCN(S(=O)(=O)c2cccc(Br)c2)CC1 | 9 | 6% | 3% | ? | 18µM*
CN(C)S(=O)(=O)c1cccc(NC(=O)CSc2ncnc3ccccc23)c1 | -100* | -3% | -11% | 18µM* | 21µM*
COc1cccc(OC)c1C(=O)Nc1nc(COc2ccccc2)cs1 | 9 | 1% | -10% | ? | -26%
O=C(NC1CC2CCCC(C1)N2Cc1ccco1)NC12CC3CC(CC(C3)C1)C2 (stereo not drawn) | -4 | -1% | 4% | 18µM* | 21µM*
O=C(CCC(=O)N1Cc2ccccc2Oc2ncccc21)NCc1cccc(Cl)c1 | . | . | . | -15% | ?
CCOCCCNC(=O)C1CCN(S(=O)(=O)N2CC(C)CC(C)C2)CC1 (stereo not drawn) | 5 | -1% | 5% | -7% | 2%
COCCCNC(=O)Cn1cc(/C=C(\C#N)C(=O)NC2CCCC2)c2ccccc21 | ? | 5% | 6% | -12% | -3%
COCCCNC(=O)c1ccc2sc([C@@H]3O[C@H](CO)[C@H](O)[C@H](O)[C@H]3O)nc2c1 | 9 | 15% | 4% | -1% | 7%
c1ccc(-n2nnnc2NC2CCCCC2)cc1 | 3 | ? | -2% | -16% | -16%
C[C@@H]1COC(=O)[C@H](CC(=O)OC(C)(C)C)C/C=C\C[C@@H](CC(=O)NCCO)C(=O)N1 | 16 | 16% | 12% | -13% | -18%
COc1cccc(C#CC2=CC(=O)CC(C)(C)C2)c1 | . | -28% | ? | 2.9µM* | 5.8µM*
O=[N+]([O-])c1ccc(C(O)CN=Cc2ccc(O)cc2O)cc1 (stereo not drawn) | 0 | 12µM* | 8.2µM* | ? | 23µM*
CC(=O)Oc1ccc(C2=Cc3ccc(OC(C)=O)cc3OC2C)cc1 (stereo not drawn) | 9 | ? | 16µM* | 12µM* | 18µM*
Cc1ccc(COc2ccccc2C(=S)N2CCCC2)cc1 | 8 | 0% | 1% | 21µM* | ?
